Measurements reported in PubChem BioAssay (NCATS).
Results filed as inconclusive are left out. Active and inactive are the calls of the source. Calls follow the shape of the dose curve; as a rule, active = well fitted curve in the direction sought with a large enough effect; inconclusive = small, poorly fitted or top-dose-only effect, or another doubt; inactive = no such curve, though single readings can be large; an effect the other way counts as inactive or inconclusive.

biological target: Voltage-gated inwardly rectifying potassium channel KCNH2 (Homo sapiens) (UniProt Q12809); test: qHTS Assay for Small Molecule Inhibitors of the Human hERG Channel Activity (AID 588834); conditions: U2OS BacMam hERG, FluxOR thallium flux fluorescence; series mostly up to 46.1 µM; activity change, negative = inhibition: at the top concentration;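 also: lower thallium flux fluorescence means stronger hERG block; nearly all actives have a fitted effect of over 50% in size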;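 as to activity change, negative = inhibition: U2OS cells transduced with hERG by BacMam; top concentration of the series differs between compounds; % is scaled to controls: 0 for no effect and ±100 for the full control effect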
Outline: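 Cells were infected with hERG-BacMam virus for 4 hrs at room temperature, grown overnight, then seeded at 2000/well. After dye loading and roughly 10 min compound treatment, thallium influx was triggered and fluorescence recorded.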
Potency is read from the fitted curve at half-maximal effect.

Voltage-gated inwardly rectifying potassium channel KCNH2 (Homo sapiens), sequence (Q12809 whole entry, looked up): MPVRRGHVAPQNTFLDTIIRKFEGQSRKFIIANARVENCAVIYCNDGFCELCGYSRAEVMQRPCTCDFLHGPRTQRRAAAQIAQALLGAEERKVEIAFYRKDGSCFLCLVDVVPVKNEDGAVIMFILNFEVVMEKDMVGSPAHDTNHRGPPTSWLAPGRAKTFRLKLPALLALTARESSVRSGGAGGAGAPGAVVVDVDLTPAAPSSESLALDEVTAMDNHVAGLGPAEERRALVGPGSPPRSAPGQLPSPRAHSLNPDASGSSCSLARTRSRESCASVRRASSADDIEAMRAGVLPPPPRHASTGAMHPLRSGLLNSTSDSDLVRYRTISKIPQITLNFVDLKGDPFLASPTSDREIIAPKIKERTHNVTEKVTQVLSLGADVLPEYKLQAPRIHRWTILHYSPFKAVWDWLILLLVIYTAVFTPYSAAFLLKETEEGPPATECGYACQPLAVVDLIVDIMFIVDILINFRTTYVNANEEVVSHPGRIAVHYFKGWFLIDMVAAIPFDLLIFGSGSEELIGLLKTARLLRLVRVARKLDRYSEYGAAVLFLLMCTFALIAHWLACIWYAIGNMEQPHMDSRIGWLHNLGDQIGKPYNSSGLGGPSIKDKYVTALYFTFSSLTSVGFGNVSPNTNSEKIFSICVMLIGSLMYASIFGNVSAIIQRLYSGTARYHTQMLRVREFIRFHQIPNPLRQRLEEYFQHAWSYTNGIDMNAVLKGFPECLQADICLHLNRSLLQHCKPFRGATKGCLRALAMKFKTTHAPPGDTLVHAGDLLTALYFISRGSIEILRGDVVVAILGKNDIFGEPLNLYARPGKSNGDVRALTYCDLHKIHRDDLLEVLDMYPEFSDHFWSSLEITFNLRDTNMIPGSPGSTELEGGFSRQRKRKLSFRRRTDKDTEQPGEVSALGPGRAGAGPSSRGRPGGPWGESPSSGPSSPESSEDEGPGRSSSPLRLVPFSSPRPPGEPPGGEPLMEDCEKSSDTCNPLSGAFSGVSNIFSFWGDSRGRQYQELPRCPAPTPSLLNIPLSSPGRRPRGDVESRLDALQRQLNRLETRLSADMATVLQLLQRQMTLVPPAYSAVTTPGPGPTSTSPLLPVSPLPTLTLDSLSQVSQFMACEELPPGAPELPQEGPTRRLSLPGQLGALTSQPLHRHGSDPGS

| SMILES | Potency | activity change, negative = inhibition |
| --- | --- | --- |
| CN(C)CC/C=C1\c2ccccc2Sc2ccc(Cl)cc21 | 8.91 µM (active) |  |
| CC1(C)CCC(NC(=O)[C@@H](N)CCC(=O)O)CC1 |  | 19.7% (inactive) |
| CCCCCCCCCCOCC(O)CN (stereo unspecified) | 25.1 µM (active) |  |
| N[C@H](CO)C(=O)O |  | 7.77% (inactive) |
| CN(C)CCCOc1nn(Cc2ccccc2)c2ccccc12 | 5.01 µM (active) |  |
| Nc1cc(Cl)c(NC2=NCCN2)c(Cl)c1 | 0.708 µM (active) |  |
| NC(CS)C(=O)O (stereo unspecified) |  | -8.74% (inactive) |
| Oc1c(I)cc(I)c2cccnc12 |  | 176% (inactive) |
| C#C[C@]1(O)CC[C@H]2[C@@H]3CCc4cc(OC5CCCC5)ccc4[C@H]3CC[C@@]21C |  | -7.7% (inactive) |
| CC(=O)c1ccc2c(c1)N(CCCN1CCC(CCO)CC1)c1ccccc1S2 | 1.26 µM (active) |  |
| CN=C(NC#N)NCCSCc1csc(N=C(N)N)n1 |  | 4.26% (inactive) |
| NC(=O)C(=O)N/N=C/c1ccc([N+](=O)[O-])o1 |  | 3.28% (inactive) |
| CCCCCCCCCCCCCCCC[N+](C)(C)CCN(Cc1ccc(OC)cc1)c1ncccn1 | 1.41 µM (active) |  |
| COCc1c(C(C)C)nc(C(C)C)c(/C=C/[C@@H](O)C[C@@H](O)CC(=O)O)c1-c1ccc(F)cc1 |  | -1.98% (inactive) |
| CC1=C(C(=O)OC(C)C)C(c2cccc([N+](=O)[O-])c2)C(C(=O)OC2CN(C(c3ccccc3)c3ccccc3)C2)=C(N)N1 (stereo unspecified) |  | -27.2% (inactive) |
| CC(=O)Nc1c(I)cc(I)c(C(=O)O)c1I |  | 3.82% (inactive) |
| CN1CCN(CCCN2c3ccccc3Sc3ccc(S(=O)(=O)N(C)C)cc32)CC1 | 6.31 µM (active) |  |
| CN1CCC(=C2c3ccccc3Sc3ccccc32)CC1 | 4.47 µM (active) |  |
| CCOC(=O)/C=C(C)/C=C/C=C(C)/C=C/c1c(C)cc(OC)c(C)c1C |  | -0.545% (inactive) |

biological target: Luciferin 4-monooxygenase (Photinus pyralis) (UniProt P08659); test: Biochemical firefly luciferase enzyme assay for NPC (AID 624030); also: nearly all actives have a fitted effect of over 70% in size;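 as to activity change, negative = inhibition: purified P. pyralis luciferase at 10 nM with luciferin and ATP substrate; 0% = DMSO and -100% = full luciferase inhibition by PTC124 control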; conditions: purified P. pyralis luciferase, luminescence, 5 min; series mostly up to 58.6 µM; activity change, negative = inhibition: at the top concentration
Outline: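 Direct inhibition of firefly luciferase enzyme (10 nM final, 50 mM Tris Acetate) assessed by luminescence within 5 minutes. Percent activity scaled between DMSO and PTC124 positive control, with concentration-effect curves classified by fit quality and response.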

Luciferin 4-monooxygenase (Photinus pyralis), sequence (P08659 whole entry, looked up): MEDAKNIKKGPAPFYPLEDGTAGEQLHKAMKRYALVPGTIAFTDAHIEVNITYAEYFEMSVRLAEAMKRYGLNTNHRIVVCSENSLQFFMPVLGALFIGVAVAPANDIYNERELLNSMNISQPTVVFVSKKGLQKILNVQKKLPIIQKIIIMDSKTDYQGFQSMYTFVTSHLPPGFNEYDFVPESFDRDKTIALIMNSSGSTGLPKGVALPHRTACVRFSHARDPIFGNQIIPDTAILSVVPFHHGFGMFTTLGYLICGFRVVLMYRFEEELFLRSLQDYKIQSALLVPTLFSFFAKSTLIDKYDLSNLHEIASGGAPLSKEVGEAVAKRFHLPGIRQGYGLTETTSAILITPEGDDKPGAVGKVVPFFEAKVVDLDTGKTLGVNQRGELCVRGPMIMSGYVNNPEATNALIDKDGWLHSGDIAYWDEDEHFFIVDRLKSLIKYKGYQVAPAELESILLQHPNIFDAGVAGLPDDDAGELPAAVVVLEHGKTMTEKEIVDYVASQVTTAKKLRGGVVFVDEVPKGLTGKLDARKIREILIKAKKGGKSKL

| SMILES | activity change, negative = inhibition | Potency |
| --- | --- | --- |
| CCOC(=O)OC(C)OC1=C(C(=O)Nc2ccccn2)N(C)S(=O)(=O)c2ccccc21 (stereo unspecified) | -1.55% (inactive) |  |
| C1CCc2nnnn2CC1 | 2.11% (inactive) |  |
| C[C@@H](CN(C)C)CN1c2ccccc2Sc2ccccc21 | 5.06% [at 24.9 µM] (inactive) |  |
| COc1c(C)c2c(c(O)c1C/C=C(\C)CCC(=O)O)C(=O)OC2 | -0.546% [at 24.9 µM] (inactive) |  |
| CCCCCCCCCCCCCCNCCO | -4.71% (inactive) |  |
| Cc1ccc(O)c2ncccc12 | 8.08% (inactive) |  |
| O=C1[C@H]2CCCC[C@H]2C(=O)N1CCCCN1CCN(c2nsc3ccccc23)CC1 | 5.92% (inactive) |  |
| c1ccc(OCc2ccc(CCCN3CCOCC3)cc2)cc1 | -13% (inactive) |  |
| CCCCC(CC)CN=C(N)NC(N)=NCCCCCCN=C(N)NC(N)=NCC(CC)CCCC (stereo unspecified) | 1.19% (inactive) |  |
| CCN(CC)CCOC(=O)C(c1ccccc1)C1CCCCC1 (stereo unspecified) | 3.5% (inactive) |  |
| CCN(CC)CCOc1ccc(C(O)(Cc2ccc(Cl)cc2)c2ccc(C)cc2)cc1 (stereo unspecified) | 13.8% (inactive) |  |
| O=C(CCN1CCC(c2ccccc2)C1)c1ccc2c(c1)OCCO2 (stereo unspecified) | -9.06% (inactive) |  |
| N[C@H](Cc1c[nH]c2ccccc12)C(=O)O | -22.8% (inactive) |  |
| COc1cc(NS(C)(=O)=O)ccc1Nc1c2ccccc2nc2ccccc12 |  | 14.4 µM (active) |
| CCOC(=O)COc1ccc2c(C)c(CCN(CC)CC)c(=O)oc2c1Cl | 5.6% (inactive) |  |
| CCC(=O)c1c(O)cc(O)cc1O | -5.59% (inactive) |  |
| CC(Cc1cccc(C(F)(F)F)c1)NCCOC(=O)c1ccccc1 (stereo unspecified) | 0.232% (inactive) |  |
| O=C1CCC(c2ccc(-n3ccnc3)cc2)=NN1 | 0.0884% (inactive) |  |
| CNCCC=C1c2ccccc2CCc2ccccc21 | 8.11% (inactive) |  |

| SMILES | activity change, negative = inhibition | Potency |
| --- | --- | --- |
| CN(C)CC/C=C1\c2ccccc2Sc2ccc(Cl)cc21 | 8.97% (inactive) |  |
| CC1(C)CCC(NC(=O)[C@@H](N)CCC(=O)O)CC1 | -1.61% (inactive) |  |
| CCCCCCCCCCOCC(O)CN (stereo unspecified) | -1.64% (inactive) |  |
| N[C@H](CO)C(=O)O | 2.61% (inactive) |  |
| CN(C)CCCOc1nn(Cc2ccccc2)c2ccccc12 | 2.91% [at 24.9 µM] (inactive) |  |
| Nc1cc(Cl)c(NC2=NCCN2)c(Cl)c1 | 0.749% (inactive) |  |
| NC(CS)C(=O)O (stereo unspecified) | 38.6% (inactive) |  |
| Oc1c(I)cc(I)c2cccnc12 | -15% (inactive) |  |
| C#C[C@]1(O)CC[C@H]2[C@@H]3CCc4cc(OC5CCCC5)ccc4[C@H]3CC[C@@]21C | -5.17% (inactive) |  |
| CC(=O)c1ccc2c(c1)N(CCCN1CCC(CCO)CC1)c1ccccc1S2 | 0.915% [at 24.9 µM] (inactive) |  |
| CN=C(NC#N)NCCSCc1csc(N=C(N)N)n1 | 0.237% (inactive) |  |
| NC(=O)C(=O)N/N=C/c1ccc([N+](=O)[O-])o1 | -8.18% (inactive) |  |
| CCCCCCCCCCCCCCCC[N+](C)(C)CCN(Cc1ccc(OC)cc1)c1ncccn1 | 18.5% [at 24.9 µM] (inactive) |  |
| COCc1c(C(C)C)nc(C(C)C)c(/C=C/[C@@H](O)C[C@@H](O)CC(=O)O)c1-c1ccc(F)cc1 | -10.5% (inactive) |  |
| CC1=C(C(=O)OC(C)C)C(c2cccc([N+](=O)[O-])c2)C(C(=O)OC2CN(C(c3ccccc3)c3ccccc3)C2)=C(N)N1 (stereo unspecified) | 0.0422% (inactive) |  |
| CC(=O)Nc1c(I)cc(I)c(C(=O)O)c1I | -2.41% (inactive) |  |
| CN1CCN(CCCN2c3ccccc3Sc3ccc(S(=O)(=O)N(C)C)cc32)CC1 | 3.96% [at 24.9 µM] (inactive) |  |
| CN1CCC(=C2c3ccccc3Sc3ccccc32)CC1 | 10.4% (inactive) |  |
| CCOC(=O)/C=C(C)/C=C/C=C(C)/C=C/c1c(C)cc(OC)c(C)c1C | 1.42% (inactive) |  |

tested on: not listed separately; test: S16 Schwann cell viability assay (CellTiter-Glo assay) (AID 624031); conditions: S16 rat Schwann cells viability, 24 h; series mostly up to 57.5 µM; activity change, negative = cytotoxicity: at the top concentration; also: nearly all actives have a fitted effect of over 70% in size;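 as to activity change, negative = cytotoxicity: cellular ATP luminescence as a viability measure; plate controls were DMSO-treated cells for no effect and cell-free wells for full effect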
Outline: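 CellTiter-Glo ATP luminescence counter-screen in untransfected S16 rat Schwann cells, 24h compound exposure at 37 degree Celsius after overnight seeding (500-750 cells/well); response scaled between cell-free wells and DMSO (0% activity), curves classed by r2 and magnitude.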

| SMILES | activity change, negative = cytotoxicity | Potency |
| --- | --- | --- |
| CCOC(=O)OC(C)OC1=C(C(=O)Nc2ccccn2)N(C)S(=O)(=O)c2ccccc21 (stereo unspecified) | 7.3% (inactive) |  |
| C1CCc2nnnn2CC1 | 2.67% (inactive) |  |
| CCCCCCCCCCCCCCNCCO | -5.61% (inactive) |  |
| O=C1[C@H]2CCCC[C@H]2C(=O)N1CCCCN1CCN(c2nsc3ccccc23)CC1 |  | 32.2 µM (active) |
| CCCCC(CC)CN=C(N)NC(N)=NCCCCCCN=C(N)NC(N)=NCC(CC)CCCC (stereo unspecified) |  | 20.3 µM (active) |
| CCN(CC)CCOC(=O)C(c1ccccc1)C1CCCCC1 (stereo unspecified) | -19.1% (inactive) |  |
| O=C(CCN1CCC(c2ccccc2)C1)c1ccc2c(c1)OCCO2 (stereo unspecified) |  | 28.7 µM (active) |
| N[C@H](Cc1c[nH]c2ccccc12)C(=O)O | 6.49% (inactive) |  |
| COc1cc(NS(C)(=O)=O)ccc1Nc1c2ccccc2nc2ccccc12 |  | 32.2 µM (active) |
| CCC(=O)c1c(O)cc(O)cc1O | -5.21% (inactive) |  |
| O=C1CCC(c2ccc(-n3ccnc3)cc2)=NN1 | -2.53% (inactive) |  |
| CNCCC=C1c2ccccc2CCc2ccccc21 |  | 10.2 µM (active) |
| CC1(C)CCC(NC(=O)[C@@H](N)CCC(=O)O)CC1 | 0% (inactive) |  |
| N[C@H](CO)C(=O)O | 10.6% (inactive) |  |
| CN(C)CCCOc1nn(Cc2ccccc2)c2ccccc12 | 6.73% [at 25.7 µM] (inactive) |  |
| Nc1cc(Cl)c(NC2=NCCN2)c(Cl)c1 | -1.51% (inactive) |  |
| NC(CS)C(=O)O (stereo unspecified) | 5.4% (inactive) |  |
| C#C[C@]1(O)CC[C@H]2[C@@H]3CCc4cc(OC5CCCC5)ccc4[C@H]3CC[C@@]21C |  | 32.2 µM (active) |
| CC(=O)c1ccc2c(c1)N(CCCN1CCC(CCO)CC1)c1ccccc1S2 | -28.5% [at 25.7 µM] (inactive) |  |
| CN=C(NC#N)NCCSCc1csc(N=C(N)N)n1 | -7.89% (inactive) |  |
| COCc1c(C(C)C)nc(C(C)C)c(/C=C/[C@@H](O)C[C@@H](O)CC(=O)O)c1-c1ccc(F)cc1 | -2.32% (inactive) |  |
| CC(=O)Nc1c(I)cc(I)c(C(=O)O)c1I | -11.8% (inactive) |  |
| CN1CCC(=C2c3ccccc3Sc3ccccc32)CC1 |  | 28.7 µM (active) |
| CCOC(=O)/C=C(C)/C=C/C=C(C)/C=C/c1c(C)cc(OC)c(C)c1C | 1.87% (inactive) |  |
